# Measurements as given in the supplement of paper PMC6555819.
# Tested on: RXRa homodimer (NR concentration 180 nM)
# Assay: PBM binding z-score (relative to random genomic background probes); higher = stronger binding; sequences stand for … in GC…GCGATTGACAGCGTAGAATGAAGG
# Procedure, shortened: (§1)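 Binding z-scores were set against random background probes. The data came from custom Agilent 4×180K protein-binding microarrays carrying double-stranded probes with 34-nt variable regions, incubated 1 h with ligand-free nuclear receptor dimers. Partner-specific antibodies detected binding, and scanned fluorescence was regression-normalized.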
row,Sequence,PBM binding z-score
1,GCAGACAGGTGAAACGCAGGTAGCTCAGGGTGGC,0.367
2,AGAATGAGGTTAGGATCAGGGAAACAGAATACAT,1.37
3,CAAACTAGGTCACCGGAAGGTCACAGTCCGCATG,6.67
4,TGAATCAGGTTAAAGATCAGGGAACGTGGCGTCG,1.71
5,ATCGAAAGGTCGAGGTGAGTAAAGAGAAAGGGAA,4.08
6,GCATATAGGTAATACCAGGTGAAAGTCCGATTGT,0.369
7,CCGACTGGGGCAGAAAGGTAACCATACCATCCGG,0.166
8,TCTTGTAGATCAACAGGAGGTTAAGAAAGATCGA,0.762
9,GCTGCTAGGTCAACTAATGGTCAGCTAAAGCTCG,2.65
10,GCGACTGGGGCAAGGCAGGTTACCATAAGGTTGG,0.144
11,ATATGTAGGTTAACGGGTCATTCAGTTTGCGCAT,3.46
12,GCTCGGAGAACAAGGTCAGAGCTTTGTCCGTAGA,2.16
13,CCTTACGGGTCCCGAGGTTATAGCACGACGAGCG,0.999
14,CCTTACGGGTCACGAGGTTATATCACGACGAGCG,7.11
15,GATCGGAGGACAAGGTCAGAGCTTTGTCCGTAGA,2.48
16,ATATGTAGGTTACATACGGGTCATTCAGGCTATG,3.48
17,GCAAACAGGTGAAACGCAGGTAACTCAGGGTGGC,0.616
18,TCTTGTAGATCAACAGGAGGTCAAGAAAGATCGA,3.64
19,TGAATGAGGTTAAAGATCAGGAAACGTGGCGTCG,3.88
20,GCTGCTATGTCAACTGATGGTCAGCTAAAGCTCG,-0.00112

row,Sequence,PBM binding z-score
1,TAGCCTAGTTCAGATCGGGCCAGTATACGCTATA,-0.081
2,TCTTGTAGATCACCAGGAGGTTAAGAAAGATCGA,1.14
3,TGAATGAGGTTAAAGATCAGGGATCGTGGCGTCG,3.63
4,TAGCCTAGGTCAGATCTGGCCAGTATACGCTATA,1.3
5,TAGCCTAGGTCATGGGCCACTATACCACGCGAAC,3.72
6,GCTGCTAGGTCAACTGATGGACAGCTAAAGCTCG,2.94
7,CGTCCAAGGTCATAGGACGTCAGTGAAGACAGAT,5.36
8,CGTGCAAGGTCAAGGTCAGTGAAAGAGACTCGAA,6.7
9,ACTTACGGGTCAACGTGGTTATAGCACGCGTATA,6.28
10,ACTAGCAGGCCAACGGTCACTCAAGATTAGTCCG,0.345
11,ATCGAAAGGTCGTAGGTGAGTATACCCACCCGAA,5.28
12,CCAACTGGGCCATCAGGTCATTGATATCAACGTT,1.46
13,CGTCCAAGGTCATAGGCGGTCAGTGAAGACAGAT,5.94
14,CCGACTAGGTTATGGGGCATTCAGGCAACGGTGA,0.666
15,TTACCAAGGTGGAAGGTCGTTGATGCACGCCTTG,1.43
16,CGTACAAGGTCAGCAGGTCAGTGAAAGCGACGTG,5.36
17,CCTACTGGGCCATAAAGGTCATTGATGCCGATAA,4.73
18,ATCGAAAGGTCGAAGGTGAGTAAACCCACCCGAA,4.9
19,AGTCAAAATTCAGGACGAGGTAACGTAAAGCACG,0.601
20,GATACATGGTCAGCTAGAGGCCAGAGTATGGAAA,0.128

# Tested on: THRa:RXRa (NR concentration 90 nM, RXRa partner concentration 90 nM)
# Assay: as above
# Procedure, shortened: as §1
row,Sequence,PBM binding z-score
1,GCAGACAGGTGAAACGCAGGTAGCTCAGGGTGGC,0.401
2,AGAATGAGGTTAGGATCAGGGAAACAGAATACAT,2.13
3,CAAACTAGGTCACCGGAAGGTCACAGTCCGCATG,4.49
4,TGAATCAGGTTAAAGATCAGGGAACGTGGCGTCG,1.04
5,ATCGAAAGGTCGAGGTGAGTAAAGAGAAAGGGAA,2.63
6,GCATATAGGTAATACCAGGTGAAAGTCCGATTGT,3.99
7,CCGACTGGGGCAGAAAGGTAACCATACCATCCGG,0.0799
8,TCTTGTAGATCAACAGGAGGTTAAGAAAGATCGA,0.782
9,GCTGCTAGGTCAACTAATGGTCAGCTAAAGCTCG,2.74
10,GCGACTGGGGCAAGGCAGGTTACCATAAGGTTGG,2.41
11,ATATGTAGGTTAACGGGTCATTCAGTTTGCGCAT,2.27
12,GCTCGGAGAACAAGGTCAGAGCTTTGTCCGTAGA,2.58
13,CCTTACGGGTCCCGAGGTTATAGCACGACGAGCG,1.1
14,CCTTACGGGTCACGAGGTTATATCACGACGAGCG,3.77
15,GATCGGAGGACAAGGTCAGAGCTTTGTCCGTAGA,2.94
16,ATATGTAGGTTACATACGGGTCATTCAGGCTATG,2.73
17,GCAAACAGGTGAAACGCAGGTAACTCAGGGTGGC,1.52
18,TCTTGTAGATCAACAGGAGGTCAAGAAAGATCGA,3.02
19,TGAATGAGGTTAAAGATCAGGAAACGTGGCGTCG,2.41
20,GCTGCTATGTCAACTGATGGTCAGCTAAAGCTCG,-0.0819

row,Sequence,PBM binding z-score
1,TAGCCTAGTTCAGATCGGGCCAGTATACGCTATA,2.53
2,TCTTGTAGATCACCAGGAGGTTAAGAAAGATCGA,1.01
3,TGAATGAGGTTAAAGATCAGGGATCGTGGCGTCG,2.33
4,TAGCCTAGGTCAGATCTGGCCAGTATACGCTATA,2.57
5,TAGCCTAGGTCATGGGCCACTATACCACGCGAAC,3.14
6,GCTGCTAGGTCAACTGATGGACAGCTAAAGCTCG,2.72
7,CGTCCAAGGTCATAGGACGTCAGTGAAGACAGAT,3.83
8,CGTGCAAGGTCAAGGTCAGTGAAAGAGACTCGAA,4.26
9,ACTTACGGGTCAACGTGGTTATAGCACGCGTATA,2.64
10,ACTAGCAGGCCAACGGTCACTCAAGATTAGTCCG,-0.135
11,ATCGAAAGGTCGTAGGTGAGTATACCCACCCGAA,2.5
12,CCAACTGGGCCATCAGGTCATTGATATCAACGTT,3.19
13,CGTCCAAGGTCATAGGCGGTCAGTGAAGACAGAT,4.35
14,CCGACTAGGTTATGGGGCATTCAGGCAACGGTGA,0.586
15,TTACCAAGGTGGAAGGTCGTTGATGCACGCCTTG,0.674
16,CGTACAAGGTCAGCAGGTCAGTGAAAGCGACGTG,3.93
17,CCTACTGGGCCATAAAGGTCATTGATGCCGATAA,3.05
18,ATCGAAAGGTCGAAGGTGAGTAAACCCACCCGAA,2.15
19,AGTCAAAATTCAGGACGAGGTAACGTAAAGCACG,1.99
20,GATACATGGTCAGCTAGAGGCCAGAGTATGGAAA,-0.168
